# Results: PubChem BioAssay AID2289 (National Center for Advancing Translational Sciences (NCATS), 2010)
# The whole screen tested about 340,000 compounds, of which about 3,300 (0.97%) were called active. About 9% were inconclusive and are not listed. Calls come from the whole dose curve; as a rule, active = well fitted inhibition curve with a large enough effect; inconclusive = small, poorly fitted or top-dose-only effect, or effect the other way; inactive = flat fitted curve, though single readings scatter. The list shows a part of the results.
# Test: qHTS Assay for Modulators of miRNAs and/or Inhibitors of miR-21; note: nearly all actives have a fitted effect of over 55% in size
# Settings: HeLa miR-21-FLuc reporter, luciferase luminescence, 48 h; actives lower the signal
# In short: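 Using DMEM plus 10% FBS, HeLa miR-21-FLuc cells are incubated with test compounds (final up to about 40uM) for 48 hours; firefly luciferase signal is then imaged following reagent-mediated lysis.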
# Potency is the fitted concentration of half-maximal effect.
row,SMILES,Potency
1,CCOc1ccc2nc(SCC(=O)c3cccs3)sc2c1,4.14 µM (active)
2,CCOC(=O)c1c(N)sc(-c2ccccc2)c1C,11.7 µM (active)
3,O=C(O)CCc1ccc(S(=O)(=O)Nc2ccccc2C(=O)NCCc2ccccc2)cc1,6.56 µM (active)
4,O=C(/C=C/c1nc2ccccc2s1)N1CCCCCC1,2.07 µM (active)
5,COc1ccc(-n2ncc3c(NCCCn4ccnc4)ncnc32)cc1,10.4 µM (active)
6,Cc1cc2sc3nc(=O)n(-c4ccccc4)c(=O)n3c2cc1C,4.14 µM (active)
7,C#Cc1cccc(NC(=O)CSc2nnc(-c3ccc(C(F)(F)F)cn3)o2)c1,4.14 µM (active)
8,O=S(=O)(Cc1cc(-c2ccc(Cl)cc2)no1)c1ccccc1,4.65 µM (active)
9,CC1CCCN(c2nc3ccsc3c(=O)s2)C1 (configuration not stated),8.26 µM (active)
10,CSc1ccccc1NC(=O)c1cccc(S(=O)(=O)N2CCN(C)CC2)c1,14.7 µM (active)
11,CCCOc1ccc(-c2nc(N3CCN(C)CC3)c3ccccc3n2)cc1,2.93 µM (active)
12,CN(c1ccccc1)c1ccc(/C=N/N2CCOCC2)cc1,1.47 µM (active)
13,COc1ccc(NC(=O)c2ccc(-c3ccccc3Cl)o2)cc1,7.36 µM (active)
14,Cn1cc([N+](=O)[O-])c(C(=O)Nc2ccc3nc(-c4ccccc4)[nH]c3c2)n1,14.7 µM (active)
15,S=C(NNC(=S)Nc1ccccc1)Nc1ccccc1,6.56 µM (active)
16,O=C(OCc1csc(-c2ccccc2)n1)c1ccc(O)cc1,14.7 µM (active)
17,COc1ccccc1NC(=O)c1ccc2nsnc2c1,7.36 µM (active)
18,Cc1ccc(CNc2ccc3c(c2)ncn3C(C)C)cc1,3.29 µM (active)
19,CNc1ccccc1C(=O)OCC(=O)c1ccccc1,16.5 µM (active)
20,O=C1CCn2nc(-c3ccc(Cl)cc3)cc2N1,6.56 µM (active)
21,COc1ccc(NC(=S)Nc2cc(C)ccn2)c(OC)c1,1.65 µM (active)
22,Cc1cccc(-n2ncc3c(NC4CCCCC4)ncnc32)c1,0.414 µM (active)

row,SMILES,Potency
1,CC(C)(C)Nc1nc(-c2ccc3c(c2)CCN3C(=O)C2CC2)cs1,1.47 µM (active)
2,Cc1cccc(N/N=C/c2ccccc2O)c1,10.4 µM (active)
3,O=C(Nc1ccc2c(c1)OCO2)c1n[nH]c(=O)c2ccccc12,5.85 µM (active)
4,CC(CC(=O)c1cccs1)CC(=O)c1cccs1,11.7 µM (active)
5,COc1cccc2cc(CC(=O)c3ccc(C)cc3C)c(=O)oc12,11.7 µM (active)
6,CN(N=Nc1ccc([N+](=O)[O-])cc1)c1ccccc1,4.14 µM (active)
7,O=C(NCc1ccccc1)c1cccc(COc2cc(Cl)ccc2Cl)c1,7.36 µM (active)
8,c1ccc(CCc2nc3ccccc3[nH]2)cc1,9.27 µM (active)
9,O=C(CNC(=O)c1cccs1)c1ccc(Br)cc1,3.29 µM (active)
10,Cc1ccsc1C(=O)NNC(=O)C1CCCCC1C(=O)O (configuration not stated),1.85 µM (active)
11,CNC(=O)c1ccc2nc(CCc3ccccc3)oc2c1,5.85 µM (active)
12,COc1ccc(/C=N/Nc2ccccn2)cc1O,7.36 µM (active)
13,COC(=O)c1sc(-c2ccc(Cl)cc2)cc1N,4.14 µM (active)
14,COc1ccc(Nc2nc(N)nc(CSC(=S)N3CCCCC3)n2)cc1,14.7 µM (active)
15,CC12COC3(C(=O)Nc4ccc5ccccc5c4)CC1CCC32C (configuration not stated),7.36 µM (active)
16,Cc1ccc(C(=O)Cn2nnc3ccccc32)cc1,2.33 µM (active)
17,O=C(/C=C\c1ccco1)c1ccc(NC(=O)c2ccco2)cc1,13.1 µM (active)
18,COc1ccc(Cn2c(C3CC3)nc3ccc(NC(C)=O)cc3c2=O)cc1,3.29 µM (active)
19,Cc1snc(SCC(=O)c2ccc(F)cc2)c1C#N,4.65 µM (active)
20,CC(=O)N1N=C(c2ccc(C)cc2)OC1c1ccc(C(C)C)cc1 (configuration not stated),3.29 µM (active)
21,Cc1cccc(NC(=O)c2ccc3c(c2)OCCO3)c1C,4.65 µM (active)
22,Cc1cc(C)cc(C(=O)NC(=S)Nc2ccc3c(c2)OCCO3)c1,7.36 µM (active)

row,SMILES,Potency
1,CCCn1c(SCc2nc3ccccc3s2)n[nH]c1=O,6.56 µM (active)
2,COCCCNC(=O)c1ccc(NC(=O)c2nsc3ccccc23)cc1,3.69 µM (active)
3,CCn1c(NCc2ccc3c(c2)OCO3)nc2ccccc21,16.5 µM (active)
4,O=C(O)c1cccc(N/N=C/c2cc(Br)cc(Br)c2O)c1,5.21 µM (active)
5,Cc1nn(-c2ccccc2)c(N)c1-c1ccccc1,6.56 µM (active)
6,Cc1cc(=O)[nH]c(N/N=C/c2cc(C)n(-c3ccccc3)c2C)n1,3.29 µM (active)
7,Cn1ncc2c(Nc3ccc4ccccc4c3)ncnc21,4.65 µM (active)
8,COc1ccccc1C(=O)OCc1cc(=O)n2c(C)csc2n1,10.4 µM (active)
9,C/C(=C\C(=O)c1ccc(C)cc1)Nc1cccc(O)c1,3.29 µM (active)
10,COc1cccc2cc(-c3nnc(Nc4ccccc4C)s3)c(=O)oc12,0.736 µM (active)
11,Cc1c(C(=O)OC(C)C)sc(N)c1C(=O)OC(C)C,6.56 µM (active)
12,COc1cc(SC)ccc1C(=O)Nc1ncc(Cl)cc1Cl,1.85 µM (active)
13,CN1CCc2c(sc(NC(=O)C3COc4ccccc4O3)c2C(N)=O)C1 (configuration not stated),9.27 µM (active)
14,O=C(O)c1cccc(N/N=C/c2ccc(-c3ccccc3)cc2)c1,0.147 µM (active)
15,c1ccc2c(COn3nnc4ccccc43)cccc2c1,2.61 µM (active)
16,CC(=O)c1ccc(Oc2ncnc3c2oc2ccccc23)cc1,0.927 µM (active)
17,Cc1ccc(-n2c(C)c(C)c3c(NCCCO)ncnc32)cc1,7.36 µM (active)
18,COc1ccc(-n2cc(-c3ccccc3)nc2SC)cc1,8.26 µM (active)
19,CC1(C)CC(=O)c2c(O)cc(OCc3ccc(Br)cc3)cc2O1,3.29 µM (active)
20,C/C(=N\N=c1/sc2ccccc2n1C)c1ccccn1,11.7 µM (active)
21,CCCNC(=O)c1cc(-c2ccc(OC)cc2)on1,0.927 µM (active)
22,CCn1c(/C=C/c2c[nH]c3ccccc23)nc2ccccc2c1=O,0.414 µM (active)

row,SMILES,Potency
1,Clc1ccc(COn2nnc3ccccc32)c(Cl)c1,2.61 µM (active)
2,O=C(Nc1ccccc1[N+](=O)[O-])C1COc2ccccc2O1 (configuration not stated),3.29 µM (active)
3,COc1cc2c(cc1NC(=O)Cc1ccc(C)cc1)oc1ccccc12,9.27 µM (active)
4,Cc1ccc(/C=N/NC(=O)c2cccs2)cc1[N+](=O)[O-],4.14 µM (active)
5,Cc1sc(NC(=O)C2C3CCC(O3)C2C(=O)O)nc1-c1ccc(CC(C)C)cc1 (configuration not stated),3.69 µM (active)
6,Cc1cc(C)n2cc(COc3ccc4ccccc4c3)nc2n1,1.17 µM (active)
7,Cc1ccccc1OCc1nc2ccccc2c(=O)n1N,16.5 µM (active)
8,CNC(=O)c1sc(-c2ccc(Cl)cc2)nc1C,6.56 µM (active)
9,c1ccc(Nc2nnc(-c3cccc4ccccc34)o2)cc1,1.85 µM (active)
10,O=C(c1ccccc1)c1cnc(-c2ccc(Cl)cc2)s1,0.464 µM (active)
11,Cc1nnc(SCc2nc3ccccc3s2)n1-c1ccccc1,16.5 µM (active)
12,C=C(C)C1CC=C(C)/C(=N/NC(=O)c2ccoc2C)C1 (configuration not stated),4.65 µM (active)
13,COc1ccccc1NC(=O)Nc1nc2ccc(S(N)(=O)=O)cc2s1,4.14 µM (active)
14,CCC(=O)Nc1ccc(-c2csc(C)n2)cc1,7.36 µM (active)
15,CC1CCc2c(sc(/N=C/N(C)C)c2C#N)C1 (configuration not stated),7.36 µM (active)
16,Cc1nc(NC(C)C)c2cnn(CCc3ccccc3)c2n1,14.7 µM (active)
17,COc1cccc(/C=N/n2c(=O)[nH]c3ccccc32)c1OC,8.26 µM (active)
18,O=c1cc(-c2ccccc2Cl)oc2cc(O)cc(O)c12,10.4 µM (active)
19,NC(=O)c1sc2nc(-c3cccnc3)ccc2c1N,18.5 µM (active)
20,CN(C)c1ccc(/C=C/c2nnnn2-c2ccccc2)cc1,1.65 µM (active)
21,Cc1cccc(CCNc2nc3ccc(C)cc3n3cnnc23)c1,16.5 µM (active)
22,COC(=O)c1c(-c2ccncc2)csc1NC(=O)c1ccoc1C,1.85 µM (active)

row,SMILES,Potency
1,Cc1ccc(C2=N/C(=C\N3CCCCC3)C(=O)O2)cc1,1.65 µM (active)
2,COc1ccccc1/C=C/C=N/Nc1cccc(C(=O)O)c1,0.185 µM (active)
3,CN(C)S(=O)(=O)Oc1cccc(C(=O)Nc2ccccc2Cl)c1,8.26 µM (active)
4,COc1ccc(OCc2cc(C(=O)N3CCCC(OC)C3)no2)c2ccccc12 (configuration not stated),16.5 µM (active)
5,CC(C)(C)c1ccc(/C=C/C(=O)N2CCOCC2)cc1,6.56 µM (active)
6,CSc1c(C#N)c(N)c(C#N)c2c1COC(C)(C)C2,18.5 µM (active)
7,COCCC1CCCCN1C(=O)c1ccc2nc(Cc3ccccc3F)oc2c1 (configuration not stated),4.14 µM (active)
8,Brc1ccc2oc(-c3ccn[nH]3)cc2c1,2.93 µM (active)
9,Nc1cccc2c1C(=O)N(CCOc1ccc(F)cc1)C2=O,0.826 µM (active)
10,Cc1scc(C(=O)N/N=C/c2ccc(Cl)s2)c1C,1.65 µM (active)
11,O=C(Nc1ccc(N2CCOCC2)c(Cl)c1)C1CCCCC1,16.5 µM (active)
12,COc1ccc(NC(=O)c2ccc(Br)o2)cc1,4.14 µM (active)
13,Cc1ccc(Nc2cc(C)nc(-c3ccccc3)n2)cc1,7.36 µM (active)
14,CC(C)C(=O)OCC(=O)Nc1ccc(N=Nc2ccccc2)cc1,1.85 µM (active)
15,CC(C)n1cnc2cc(NCc3ccco3)ccc21,11.7 µM (active)
16,CNc1nc(Nc2ccc(C)c(Cl)c2)nc(N)c1[N+](=O)[O-],3.29 µM (active)
17,S=c1[nH]nc(-c2ccc(Cl)cc2Cl)n1-c1ccccc1,5.21 µM (active)
18,Cc1cccc(NC(=O)/C(C#N)=C/c2ccco2)c1,4.14 µM (active)
19,Nc1nc(N2CCN(c3ccccn3)CC2)nc2ccccc12,6.56 µM (active)
